Screening data (PubChem BioAssay)
A selection: hits, their analogues and other compounds. The true share with any hit is near 2.4%.
ATXN2 expr inh: Primary qHTS for Inhibitors of ATXN expression. HEK-293 ATXN2-luciferase reporter, luminescence, 24 h. AID 1745845, 2022. 360,000 compounds, 0.72% hits. Potency, µM (doses to about 57 µM), for inactives: top-dose activity change, negative = inhibition, hits mostly inhibitors; also: % is scaled to controls: 0 for no effect and ±100 for the full control effect; nearly all actives have a fitted effect of over 55% in size
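ATXN2-luciferase reporter cells (luciferase flanked by upstream and downstream ATXN2 gene portions) were treated 24 h at 37 °C with compounds at up to 57 uM. SteadyGlo luminescence gave expression; GF-AFC fluorescence gave viability.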
HepG2 tox-1: qHTS for Inhibitors of TGF-b: Cytotox Counterscreen | AID 588856, 2011 | Potency, µM (doses to about 46.1 µM), inactives show at the highest dose activity change, negative = cytotoxicity, most hits filed as cytotoxic | 410,000 compounds, 0.76% hits | HepG2 CAGA-GFP viability, ATP luminescence, 18 h
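CellTiter-Glo luminescence gave cytotoxicity after 18 hours at 37 degrees C. The cells were HepG2 CAGA-GFP in 1% FBS DMEM, stimulated with 500 pg/mL TGF-beta after compound addition. %Activity was normalised to no-cell wells (complete cell-killing) and DMSO (no toxicity), and curves were fitted and classified.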
Anesthetic bind: qHTS Assay for Identification of Novel General Anesthetics. 350,000 compounds, 0.074% hits. apoferritin/1-aminoanthracene competitive binding, fluorescence. Potency, µM (doses to about 77.5 µM), inactives show top-dose activity change, negative = displacement, hits mostly inhibitors; also: % is scaled to controls: 0 for no effect and ±100 for the full control effect; nearly all actives have a fitted effect of over 20% in size
Target sequence (P02791 2-175 limits assumed): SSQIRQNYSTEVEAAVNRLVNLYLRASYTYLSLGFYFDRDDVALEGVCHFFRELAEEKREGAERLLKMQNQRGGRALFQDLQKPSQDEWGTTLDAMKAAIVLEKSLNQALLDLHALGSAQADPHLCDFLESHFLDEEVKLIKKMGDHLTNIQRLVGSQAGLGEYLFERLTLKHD
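Horse-spleen apoferritin (10 uM) in 50% saturated 1-aminoanthracene in PBS was incubated 10 min at room temperature with compound. Fluorescence (ex 380, em 535 nm) was normalized to free and bound 1-AMA, with concentration-response fitted by a four-parameter Hill equation.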
S2 tox: Viability Counterscreen for Primary qHTS for Inhibitors of ATXN expression; S2 cells (HEK-293 line with an ATXN2-luciferase reporter) viability, CellTiter-Fluor protease fluorescence, 24 h; Potency, µM (top dose mostly 56.7 µM), actives largely listed as cytotoxic; 400,000 compounds, 0.49% hits; also: nearly all actives have a fitted effect of over 40% in size
TGFb inhibitor: qHTS for Inhibitors of TGF-b | HepG2 CAGA-GFP TGF-b/SMAD3 reporter, GFP fluorescence, 18 h; TGF-beta stimulated, 500 pg/mL final | Potency, µM (doses to about 46.1 µM), inactives show at the top dose activity, negative = inhibition, most hits filed as inhibitors | 410,000 compounds, 1.2% hits | AID 588855, 2011; also: % is scaled to controls: 0 for no effect and ±100 for the full control effect; nearly all actives have a fitted effect of over 65% in size
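Inhibition was scored as loss of TGF-beta-induced (500 pg/mL final, 18 hours, 37 degrees C) GFP in HEPG2 cells carrying a CAGA-GFP reporter, in DMEM with 1% FBS. Well GFP was summed per cell; Activity was normalised to unstimulated and stimulated DMSO wells, then concentration-response fitting.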
TGFb confirm: qHTS for Inhibitors of TGF-b: Confirmation of Cherry Picks; shares compounds with TGFb inhibitor; HepG2 CAGA-GFP TGF-b reporter, GFP fluorescence, 18 h; cells stimulated with TGF-beta, 500 pg/mL; Potency, µM (top dose mostly 46.1 µM), for inactives: top-dose activity, negative = inhibition, usual class: inhibitors; 1,600 compounds, 63% hits; AID 720534, 2013; also: % is scaled to controls: 0 for no effect and ±100 for the full control effect; nearly all actives have a fitted effect of over 65% in size
HepG2 tox-2: qHTS for Inhibitors of TGF-b: Cytotox Counterscreen for Cherry Picks; 1,600 compounds, 27% hits; HepG2 CAGA-GFP viability, ATP luminescence, 18 h; cells stimulated with TGF-beta, 500 pg/mL; AID 720535, 2013; Potency, µM (top dose mostly 46.1 µM), for inactives: at the highest dose activity, negative = cytotoxicity, usual class: inhibitors; shares compounds with TGFb inhibitor; also: % is scaled to controls: 0 for no effect and ±100 for the full control effect; nearly all actives have a fitted effect of over 70% in size
CCL64 TGFb inh: qHTS for Inhibitors of TGF-b: CCL64 Cells Orthogonal Assay for Cherry Picks | shares compounds with TGFb inhibitor | CCL64 CAGA-GFP reporter, TGF-b stimulated, GFP fluorescence, 18 h | Potency, µM (titrated, usually from 46.1 µM), for the others: at the highest dose activity, negative = inhibition, most hits filed as inhibitors | 1,600 compounds, 41% hits | AID 720536, 2013; also: nearly all actives have a fitted effect of over 65% in size
COP TGFb inh: qHTS for Inhibitors of TGF-b: Hit Validation in HepG2 Cells using COP promoter | AID 720537, 2013 | Potency, µM (titrated, usually from 46.1 µM), for inactives: at the top dose activity, negative = inhibition, actives largely listed as inhibitors | shares compounds with TGFb inhibitor | HepG2 COP-GFP TGF-b reporter, GFP fluorescence, 18 h; cells stimulated by added recombinant TGF-beta | 1,600 compounds, 3% hits; also: nearly all actives have a fitted effect of over 70% in size
The depositor's hits bear a star; i = inactive; ? = inconclusive; . = not tested or not shown; [ ] = remark or other dose. Calls follow the shape of the dose curve; as a rule, active = well fitted curve in the direction sought with a large enough effect; inconclusive = small, poorly fitted or top-dose-only effect, or another doubt; inactive = no such curve, though single readings can be large; an effect the other way counts as inactive or inconclusive. Potency is read from the fitted curve at half-maximal effect.

SMILES | ATXN2 expr inh | HepG2 tox-1 | Anesthetic bind | S2 tox | TGFb inhibitor | TGFb confirm | HepG2 tox-2 | CCL64 TGFb inh | COP TGFb inh
COc1ccc(/C=C/c2nccc3ccccc23)cc1OC | . | -25% | . | . | ? | . | . | . | .
CC1CCCC(NC(=O)c2cccs2)C1C (stereo not given) | . | -2% | . | i | 23% | . | . | . | .
CC1CCN(C(=O)c2[nH]cnc2C(=O)NCc2ccccc2)CC1 | 11% | 3% | . | i | ? | -7% | 4% | 1% | -2%
CN1CCC[C@H]1CCNc1ccc2c(=O)c3ccccc3n(C)c2c1 | ? | 0% | . | . | 16µM* | ? | ? | 21µM* | 62%
COc1ccc(CC(N)c2csc(NC(=O)Nc3ccccc3C(C)C)n2)cc1 (stereo not given) | ? | -106% | . | ? | 5.6µM* | ? | ? | ? | ?
Cc1ccc(-c2ccc(SCC(=O)Nc3ccc4c(c3)OCCO4)nn2)cc1 | 34% | -21% | ? | ? | 3.2µM* | 21µM* | 3% | 8% | -6%
Cc1cc(C)c(OCC(=O)Nc2nc(-c3ccccn3)cs2)c(C)c1 | ? | -35% | -11% | ? | 10µM* | ? | -29% | ? | 31%
O=C(Nc1ccc(F)cc1)Nc1ccc(N2CCCC2)c(S(=O)(=O)Nc2ccccc2Cl)c1 | ? | -4% | 49% | ? | 4µM* | 4.1µM* | 7.3µM* | 5.8µM* | 109%
Cc1ccc(Cn2nc(C)c(NC(=O)CSc3nc4c(c(C(F)(F)F)n3)CCc3ccccc3-4)c2C)cc1 | ? | 4% | 2% | . | 0% | . | . | . | .
Cc1ccc(CNC(=O)c2cc3c(C)nc4ccccc4c3o2)cc1 | ? | -15% | 4% | ? | ? | 18µM* | -25% | -8% | 24%
CCOc1ccc(CCN2C(=S)N([C@@H](Cc3ccc(O)cc3)CN3CCC[C@@H]3CN3C(=S)NC[C@@H]3CC(C)C)C[C@@H]2Cc2ccccc2)cc1 | 0% | -10% | . | ? | ? | ? | -3% | ? | 15%
O=[N+]([O-])c1cc(Cl)ccc1N1CCN(c2ccccc2O)CC1 | -11% | -11% | ? | ? | 7.1µM* | ? | -6% | -7% | -3%
C/C(=N\Nc1ccc(Cl)c(C(=O)O)c1)c1cccc2ccccc12 | 4% | -22% | -11% | i | 13% | . | . | . | .
COCCN(C(=O)COC(=O)c1ccccc1Nc1ccccc1)c1c(N)n(Cc2ccccc2)c(=O)[nH]c1=O | ? | -3% | . | ? | 11µM* | 15µM* | -28% | 1.6µM* | 20%
O=C(CN(CCc1ccccc1)S(=O)(=O)c1ccc(Cl)cc1)N/N=C/c1ccc2c(c1)OCO2 | -39% | 7% | -11% | ? | ? | ? | -24% | 0% | -23%
CC[n+]1c(/C=C/c2ccc(OC)c(OC)c2)ccc2ccccc21 | . | 1% | 5% | i | 26% | . | . | . | .
COc1ccc(-c2nc(-c3ccc4c(c3)OCO4)[nH]c2-c2ccc(OC)cc2)cc1 | -20% | -41% | 7% | ? | -4% | 23µM* | ? | 26µM* | 63%
CC(=O)N1CCc2c(sc(NC(=O)c3ccc([N+](=O)[O-])o3)c2C#N)C1 | -16% | -31% | -9% | ? | 5.6µM* | 4.1µM* | 3.3µM* | 10µM* | ?
N/C(=N\OC(=O)c1cccc2ccccc12)c1ccccn1 | 6% | -59% | -13% | ? | -12% | . | . | . | .
Clc1ccc(CSc2nnc(-c3ccccn3)n2Cc2cccs2)cc1Cl | ? | -8% | . | ? | 8.9µM* | 15µM* | ? | ? | 42%
Cc1ccccc1OCC(O)CNC1CCC(NCC(O)COc2ccccc2C)CC1 (stereo not given) | ? | 1.8µM* | -14% | ? | 5.6µM* | 4.6µM* | 5.2µM* | ? | ?
CCCCCCCCCC[n+]1cccc2cc(Cl)ccc21 | . | -84% | . | . | ? | . | . | . | .
C=CCNC(=O)c1onc(CSc2ccc(F)cc2)c1C(=O)NCCOC | -1% | 2% | -15% | i | ? | -7% | 2% | 12% | -1%
O=C(c1cccc(F)c1)N(Cc1cc2cc3c(cc2nc1N1CCOCC1)CCC3)CC1CCCO1 (stereo not given) | . | . | . | i | . | . | . | . | .
COc1ccc(C(=O)/C=C/C(=O)N(Cc2ccccc2)C(C(=O)NC2CCCCC2)c2ccncc2)c(O)c1 (stereo not given) | -21% | 8% | ? | ? | ? | . | . | . | .
COc1ccc(-c2nc3c4ccccc4ccn3c2Cc2ccc(C)cc2)cc1OC | 16% | -13% | . | ? | 13µM* | 26µM* | -17% | 18µM* | 15%
CCC(C)Oc1cc(-c2ccnc(Nc3cccc(Cl)c3)n2)ccn1 (stereo not given) | ? | 2% | -3% | i | 7.1µM* | 5.8µM* | ? | 6.5µM* | 42%
Cc1ccc(S(=O)(=O)NCCc2csc(-c3cccc(F)c3)n2)cc1 | ? | -43% | -7% | ? | ? | . | . | . | .
O=C(c1cccs1)N(Cc1nc2sc3c(c2c(=O)[nH]1)CCCC3)C1CCCC1 | -5% | 1% | -21% | ? | ? | ? | ? | ? | 29%
